Rows were chosen to be rich in hits. Some 2.8% of all compounds tested hit in one or more screens of this group.
POLB inh = DNA polymerase beta (human) inhibition. Pol beta primer extension/strand displacement, fluorescence kinetic. hit rate 1.3% among 340,000. AID 485314. Potency, µM (titrated, usually from 114 µM), for the others: top-dose activity change, negative = inhibition, usual class: inhibitors; further: potency means the concentration at half of the fitted maximal effect; on the % scale 0 is the no-effect control and ±100 the full control effect
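Pol beta (10 nM) and compounds were preincubated 15 min at room temperature, then 50 nM substrate (final) started primer extension/strand displacement. Reads were taken at 0 and 10 min; concentration-response data were fitted to a four-parameter Hill equation.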
PI5P4Ka inh = inhibitors of human PI5P4K alpha; PI5P4Kalpha enzyme, ADP-Glo luminescence, 60 min; stronger effect = lower value; max response, %; hit rate 1.2% among 330,000; AID 652105; active means max response of -50% or lower; inconclusive means between -30% and -50%; inactive means -30% or higher; further: value at the top dose of about 77 µM; on the % scale 0 is the no-effect control and ±100 the full control effect
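Controls without substrate or without enzyme flank wells where PI5P4Kalpha converts substrate using 5 microM ATP (final). Incubation lasts 60 minutes at room temperature; ADP formed is read by ADP-Glo luminescence.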
Pol kappa inh = blocks human DNA polymerase kappa activity; Q9UBT6; Potency, µM (highest dose often 107 µM), inactives show at the highest dose activity, negative = inhibition, hits mostly inhibitors; purified Pol kappa, fluorescent DNA synthesis assay, 10 min; hit rate 0.53% among 400,000; further: potency means the concentration at half of the fitted maximal effect; on the % scale 0 is the no-effect control and ±100 the full control effect
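Here, compound and 10 nM enzyme are combined for 15 min at room temperature; adding 50 nM substrate (final) starts DNA synthesis, tracked by fluorescence at 0 and 10 min against buffer-only wells.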
Pol iota inh = blocks human DNA polymerase iota activity | Q9UNA4 | Pol iota fluorescent replication assay, 10 min | Potency, µM (top dose mostly 115 µM), inactives show at the highest dose activity, negative = inhibition, usual class: inhibitors | hit rate 1% among 390,000 | AID 588590; further: potency means the concentration at half of the fitted maximal effect
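Pol iota at 10 nM preincubated 15 min with compounds at room temperature; reaction started with fluorescent substrate, 50 nM final. Fluorescence read kinetically at 0 and 10 min; buffer-only wells as negative control.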
Pol eta inh = DNA polymerase eta (human) inhibition; Q9Y253; recombinant Pol eta, fluorescent DNA replication assay; Potency, µM (doses to about 114 µM), for inactives: top-dose activity change, negative = inhibition, most hits filed as inhibitors; hit rate 1.2% among 390,000; AID 588591; further: potency means the concentration at half of the fitted maximal effect; on the % scale 0 is the no-effect control and ±100 the full control effect
Target sequence (Q9Y253 whole entry, looked up): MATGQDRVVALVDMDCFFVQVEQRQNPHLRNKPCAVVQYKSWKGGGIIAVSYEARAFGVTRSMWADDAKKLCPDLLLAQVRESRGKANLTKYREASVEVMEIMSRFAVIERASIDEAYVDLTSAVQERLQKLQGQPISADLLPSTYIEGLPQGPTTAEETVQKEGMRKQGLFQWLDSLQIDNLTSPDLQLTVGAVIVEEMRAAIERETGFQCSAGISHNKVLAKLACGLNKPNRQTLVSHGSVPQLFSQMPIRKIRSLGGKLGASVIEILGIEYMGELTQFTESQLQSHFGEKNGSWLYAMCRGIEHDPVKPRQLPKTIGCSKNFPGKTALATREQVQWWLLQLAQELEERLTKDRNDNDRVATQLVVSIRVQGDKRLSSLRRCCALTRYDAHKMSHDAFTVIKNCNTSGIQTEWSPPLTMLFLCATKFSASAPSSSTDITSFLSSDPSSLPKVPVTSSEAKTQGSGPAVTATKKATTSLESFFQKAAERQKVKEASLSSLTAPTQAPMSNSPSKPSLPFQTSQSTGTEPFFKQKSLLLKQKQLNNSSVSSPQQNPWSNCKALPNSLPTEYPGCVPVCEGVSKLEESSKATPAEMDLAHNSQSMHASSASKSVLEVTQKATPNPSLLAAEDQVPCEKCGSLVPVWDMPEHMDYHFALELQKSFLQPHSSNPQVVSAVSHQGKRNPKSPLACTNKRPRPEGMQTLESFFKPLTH
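Fluorescent replication assay: 50 nM final substrate added after a 15 min room-temperature compound preincubation with 10 nM enzyme. Signal taken at 0 min and again at 10 min.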
WRN inhibitor = blocks human WRN helicase; AID 651768; Potency, µM (titrated, usually from 114 µM), inactives show top-dose activity change, negative = inhibition, hits mostly inhibitors; Q14191; hit rate 0.46% among 360,000; WRN helicase unwinding, fluorescent forked duplex, kinetic; further: potency means the concentration at half of the fitted maximal effect; on the % scale 0 is the no-effect control and ±100 the full control effect; nearly all actives have a fitted effect of over 55% in size
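Kinetic red-fluorescence monitoring (525/598 nm) tracks WRN helicase activity after 100 nM fluorophore-quencher forked duplex and 2 mM ATP are added to 20 nM enzyme pretreated 15 min at room temperature with compound.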
The depositor's hits bear a star; ? = inconclusive; / = no result given; [ ] = dose if it differs, or a comment. Unless noted, the call rests on the fitted dose curve; in most records, active means well fitted curve in the direction sought with a large enough effect; inconclusive means small, poorly fitted or top-dose-only effect, or another doubt; inactive means no such curve, though single readings can be large; an effect the other way counts as inactive or inconclusive.

SMILES	POLB inh	PI5P4Ka inh	Pol kappa inh	Pol iota inh	Pol eta inh	WRN inhibitor
CCOC(=O)C1=C(CN2CCN(c3ccccc3)CC2)NC(=O)NC1c1ccc(C)cc1 (centres undefined)	-5%	/	-6%	?	-9%	/
COC1=CC(=O)C(C2CC(=O)c3c(O)cc(O)cc3O2)=CC1=O (centres undefined)	/	?	32µM*	?	?	28µM*
Cc1ccccc1C(=O)Nc1nc(=S)ss1	15%	?	-21%	-1%	-3%	?
Cc1ccccc1OCc1nnc(SC(C)C(=O)O)n1-c1ccccc1 (centres undefined)	/	-54*	/	/	-15%	13%
Cc1cccc(NC(=O)CCN2CCN(c3ccccc3F)CC2)c1	1%	/	-16%	20%	-11%	/
O=C(/C=C\c1ccco1)Oc1cccc2cccnc12	22µM*	-6	?	25µM*	-16%	-16%
Cc1ccn(-c2cc(O)c(-n3ccc(C)n3)cc2O)n1	17%	-4	-17%	-2%	-3%	-9%
Cc1ccc(NC(=O)CN2C(=O)S/C(=C\c3ccc(C(=O)O)cc3)C2=O)cc1	39%	-5	-3%	-5%	7%	1%
COc1ccc(NS(=O)(=O)c2ccc(NC(=S)NC(=O)/C=C/c3ccccc3)cc2)nn1	11%	-20	-16%	?	79µM*	?
CCCOc1ccc(C(=O)Nc2cc(-c3nc4ccccc4[nH]3)ccc2C)cc1	?	/	-5%	-5%	-23%	/
O=C(O)C1CC(O)CN1c1nc(Cl)ccc1[N+](=O)[O-] (centres undefined)	-23%	-1	-25%	44%	-1%	-1%
O=C(/C=C1\SC(=O)NC1=O)Nc1ccc(C(=O)O)cc1	7%	?	-21%	?	-16%	-2%
CCOc1ccc(NS(=O)(=O)c2ccc3[nH]cc(C(=O)N(C)Cc4ccccc4)c(=O)c3c2)cc1	5%	/	-17%[60.1 µM]	?	-3%	/
Nc1[nH]n(-c2ccccc2)c(=O)c1N=Nc1ccccc1[N+](=O)[O-]	17%	/	-5%	?	7%	5%
C#CCOCCOCCOCCNc1nc(N2CCN(C(=O)CCCCCCCCCCNC(=O)[C@@H](CCC(=O)O)n3cc(CCCCCN)nn3)CC2)nc(N2CCN(C(=O)CCCCCCCCCCNC(=O)[C@H](CCCCN)n3cc(C[C@@H](C)CC)nn3)CC2)n1	/	-53*	16%	3%	89µM*	-8%
Cc1cccc(C)c1-n1cccc1/C=C1/C(=N)N2C(=NC1=O)SN=C2S(C)(=O)=O	?	-22	-7%	65%	79µM*	-12%[11.6 µM]
Cc1ccc(S(=O)(=O)N(C)CC(=O)Nc2nc3ccccc3s2)cc1	-17%	-2	-25%	6%	0%	-10%
COc1ccccc1C(=O)n1nc(-c2ccccc2)nc1NCc1ccc(Cl)cc1	28%	/	-15%	-6%	-12%	/
COc1ccc(Cn2c(=O)n(Cc3ccco3)c(=O)c3oc4ccccc4c32)cc1	?	/	-9%	-10%	-13%	/
O=c1[nH]c(/C=C\c2cccc(O)c2)nc(O)c1[N+](=O)[O-]	-25%	-81*	-4%	?	-18%	-12%
O=C(c1cccc(S(=O)(=O)NCc2ccccc2)c1)N1CCN(c2ccccc2Cl)CC1	/	11	-8%	89µM*	-17%	-4%
CC1CCCCC12NC(=O)N(Cc1cc(=O)n3ccsc3n1)C2=O (centres undefined)	?	-17	-13%	79µM*	-4%	-9%
C/C=C1\C(OC2OC(CO)C(O)C(O)C2O)OC=C(C(=O)OC)C1CC(=O)OCC1C(C)C(OC(=O)CC2C(C(=O)OC)=COC(OC3OC(CO)C(O)C(O)C3O)/C2=C\C)CC1C(CO)CO (centres undefined)	25µM*	-5	79µM*	79µM*	?	-7%
O=C(CSc1nc2ccccc2c2nc3ccccc3n12)NCc1ccco1	8.9µM*	-19	?	?	?	-24%
O=C1c2ccccc2C(=O)c2[nH]c(=O)[nH]c21	50µM*	-69*	?	14µM*	32µM*	-15%[11.6 µM]
SMILES	POLB inh	PI5P4Ka inh	Pol kappa inh	Pol iota inh	Pol eta inh	WRN inhibitor
C=CCn1c(SCC#N)nc2cc(Cl)ccc2c1=O	/	/	3%	34%	/	/
O=C1CC(c2ccc(Cl)cc2)c2c(O)cc(O)cc2O1 (centres undefined)	18%	-6	-23%	64%	-18%	-2%
CC1CN(C(=O)CCC(=O)N2CCOCC2)c2ccccc2O1 (centres undefined)	4%	0	-6%	8%	-6%	5%
CCCCN1/C(=C/c2ccc3ccccc3[n+]2CC)Sc2ccccc21	50µM*	-18	-40%	5%	-23%	-2%
O=[N+]([O-])c1ccc(N2CCCCC2)nc1N1CCCCC1	?	5	-9%	15%	?	1%
CC1CC(C)CN(C(=O)COC(=O)c2ccc([N+](=O)[O-])o2)C1 (centres undefined)	/	2	-23%	?	89µM*	0%
COC(=O)C1=C(C)N(CCCC(=O)O)C(=O)NC1c1cccc(OC)c1 (centres undefined)	/	-52*	2%	-8%	-3%	2%
CCOc1cc(N2CCOCC2)c(OCC)cc1NC(=O)C(NC(=O)c1c(F)cccc1F)C(C)C (centres undefined)	/	-1	-1%	13%	-15%	2%
Cc1oc(-c2ccc(Cl)cc2)cc1-c1nn2c(-c3ccco3)nnc2s1	20µM*	/	/	/	/	/
CC1=C(C(=O)N2CCN(c3ccc(Cl)cc3)CC2)C2(CCC(C)CC2)OC1=O (centres undefined)	-28%	/	-8%	-23%	/	/
C=CCNc1nc2cc(-c3ccccc3C)sc2c(=O)n1C	/	4	/	/	/	1%
COc1ccc(-c2cc(=O)oc3cc(OC(C)C(=O)O)ccc23)cc1 (centres undefined)	20%	/	3%	-7%	1%	-16%
O=C(Nc1ccc(C2=NCCN2)cc1)c1ccc(C(=O)Nc2ccc(C3=NCCN3)cc2)c([N+](=O)[O-])c1	2.2µM*	-28	45µM*	10µM*	?	?
CN(C)c1ccc(C(=O)/C=C/c2ccc(Br)cc2)cc1	11%	0	4%	-16%	-14%	9%
COc1ccc(CCNC(=O)c2cc3c(=O)n4ccccc4nc3n(CCCN3CCOCC3)c2=N)cc1	-25%	-5	7%	27%	-7%	19%
COC(=O)c1nc2n(n1)C(c1cccc(Cl)c1)C(C(=O)Nc1ccccc1OC)=C(C)N2 (centres undefined)	-27%	/	-1%	4%	0%	/
CN(C)/C=C/C(=O)/C=C/c1cn(-c2ncc(C(F)(F)F)cc2Cl)c2ccccc12	25µM*	?	-21%	8%	-17%	-11%
COc1cc(-c2cnc3c(NC=O)cc(-c4ccc(N5CCN(C)CC5)cc4)cn23)cc(OC)c1OC	/	-6	/	/	/	50µM*
CC1CCN(C(=O)Nc2ccc3nc(-c4ccco4)c(-c4ccco4)nc3c2)CC1	/	/	8.9µM*	14µM*	/	/

High-throughput results deposited in PubChem BioAssay by National Center for Advancing Translational Sciences (NCATS).
